The list is not random: actives were taken first. Their share in the collection is about 1%.
NPR1 activator: GC-A (human) enzyme activation | P16066 | HEK293 GC-A cells, cGMP TR-FRET, EC30 ANP; 0% at EC30 ANP, 100% saturating ANP | activation, % at 10 µM | hit rate 0.14% among 370,000; in the data active means activation above about 40%
Target sequence (P16066 whole entry, looked up): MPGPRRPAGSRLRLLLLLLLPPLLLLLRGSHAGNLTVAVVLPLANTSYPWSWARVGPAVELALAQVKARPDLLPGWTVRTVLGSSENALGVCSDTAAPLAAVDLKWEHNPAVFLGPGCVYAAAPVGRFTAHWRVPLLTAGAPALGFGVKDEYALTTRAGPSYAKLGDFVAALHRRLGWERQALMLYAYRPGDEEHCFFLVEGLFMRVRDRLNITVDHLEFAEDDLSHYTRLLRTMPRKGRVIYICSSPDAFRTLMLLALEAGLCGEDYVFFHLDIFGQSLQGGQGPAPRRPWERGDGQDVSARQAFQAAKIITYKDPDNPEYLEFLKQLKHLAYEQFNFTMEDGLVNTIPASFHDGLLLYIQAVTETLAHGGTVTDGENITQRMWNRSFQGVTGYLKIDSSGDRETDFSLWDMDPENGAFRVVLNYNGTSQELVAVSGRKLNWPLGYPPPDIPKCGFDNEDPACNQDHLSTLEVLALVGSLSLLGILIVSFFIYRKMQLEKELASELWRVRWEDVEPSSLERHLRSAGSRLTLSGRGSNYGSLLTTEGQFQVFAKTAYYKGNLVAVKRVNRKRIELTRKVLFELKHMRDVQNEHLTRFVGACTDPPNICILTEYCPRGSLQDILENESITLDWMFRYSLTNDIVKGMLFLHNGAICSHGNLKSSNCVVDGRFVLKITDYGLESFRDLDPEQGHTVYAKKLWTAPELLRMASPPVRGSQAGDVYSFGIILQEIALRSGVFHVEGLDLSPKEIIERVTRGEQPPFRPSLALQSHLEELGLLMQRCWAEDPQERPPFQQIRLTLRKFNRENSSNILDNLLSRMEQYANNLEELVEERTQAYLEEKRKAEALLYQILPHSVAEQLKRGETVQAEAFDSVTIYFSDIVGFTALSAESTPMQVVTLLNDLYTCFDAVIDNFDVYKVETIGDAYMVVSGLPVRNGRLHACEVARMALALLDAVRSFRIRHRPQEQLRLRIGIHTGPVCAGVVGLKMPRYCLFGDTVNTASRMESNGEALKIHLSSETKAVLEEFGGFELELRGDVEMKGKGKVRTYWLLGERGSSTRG
HSV augment: HSV replication enhancement. maximum fold increase. HSV replication augmentation in cells, fold increase. AID 1956. hit rate 0.005% among 220,000; in the data active means maximum fold increase above about 1.5; tested in PC3 cells
GC-B act: GC-B (human) receptor activation | activation, % at 10 µM | HEK293-GC-B cells, CNP EC30, cGMP TR-FRET; 0% at EC30 CNP, 100% saturating CNP | AID 1920062 | hit rate 0.11% among 370,000;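 active means activation at 10 µM reaching about 35% in either raw or pattern-adjusted values, limit read from the data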
TAG inh: reduces triacylglycerol accumulation in H9c2 cells | hit rate 0.66% among 230,000 | inhibition, % at 12.5 µM | AID 651582 | Nile Red lipid (TAG) fluorescence; cells loaded with 200 µM oleic acid;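 active means pattern-corrected inhibition of lipid staining of at least 50% with the nuclear-stain viability signal not falling by more than 50%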
Efflux pump mplx: inhibitors of Candida antifungal efflux pumps expressed in yeast; hit rate 0.44% among 330,000; inhibition, % at 10 µM; S. cerevisiae Candida pump triplex, Nile Red efflux;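 active means plate passing quality check with inhibition over a set limit, or well fluorescence over plate mean plus 4 SD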;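 further: Nile Red retained in pooled yeast measured as flow cytometry median fluorescence; higher means more Nile Red kept so more efflux inhibition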
A1 inh: inhibitors of the anti-apoptotic protein A1, read as caspase activation; hit rate 0.066% among 330,000; AID 2462; caspase activation, % (concentration not given with the values); MEF A1-2A-BIM cells, Caspase-Glo 3/7 luminescence, 3 h; percent of clofoctol response, vehicle zero;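 active means over half of replicate activation scores above 10%, or exactly half above 10 with the replicate mean above 10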
Cmpd fluor yeast: compound fluorescence in yeast efflux pump counter-screen. hit rate 4% among 1,700. AID 588517. fluorescence ratio to DMSO, % at 10 µM. S. cerevisiae AD/pABC3, flow cytometry. shares compounds with Efflux pump mplx;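 active means fluorescence ratio to DMSO above its plate's cutoff, the plate mean ratio plus 5 SD, cut at about 210% in these data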;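 further: unstained yeast with no Nile Red so the signal is compound autofluorescence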
Mdr1 pump inh: Candida Mdr1 efflux pump inhibition; shares compounds with Efflux pump mplx; S. cerevisiae AD/CaMDR1, Nile Red efflux, flow cytometry; hit rate 1% among 1,700; inhibition, % at 10 µM; in the data active means inhibition above about 26%;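 further: higher means more Nile Red retained so more efflux inhibition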
Cdr2 pump inh: Candida Cdr2 efflux pump inhibition; shares compounds with Efflux pump mplx; hit rate 4% among 1,700; Nile Red retention ratio vs DMSO, % at 10 µM; S. cerevisiae AD/CaCDR2, Nile Red retention, flow cytometry; in the data active means Nile Red retention ratio vs DMSO above about 190%;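 further: higher ratio means more blocking of Cdr2 efflux of the dye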
CaCdr1 efflux inh: inhibitors of Candida albicans Cdr1 efflux pump | shares compounds with Efflux pump mplx | S. cerevisiae AD/CaCDR1, Nile Red efflux, flow cytometry | inhibition, % at 10 µM | hit rate 1% among 1,700 | AID 588522;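 active means inhibition above the screen-wide mean plus twice its standard deviation, cut at about 32% in these data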
Numbers stand for hits; 0 = inactive; - = no result shown; + = active, no number.

SMILES	NPR1 activator	HSV augment	GC-B act	TAG inh	Efflux pump mplx	A1 inh	Cmpd fluor yeast	Mdr1 pump inh	Cdr2 pump inh	CaCdr1 efflux inh
CCN(CC)S(=O)(=O)c1cccc(C(=O)OCC(=O)NCCN2C(=O)CSC2=O)c1	0	-	0	0	0	0	0	0	0	0
CCn1c(SCC(=O)N/N=C/C(C)=C/c2ccco2)nnc1-c1ccccc1	0	0	0	0	0.8	0	0	0	0	0
N#Cc1c(N)[nH]c(=S)c(C#N)c1-c1ccccc1	0	0	0	-	0	0	-	-	-	-
Cc1ccc2nc(C(Cl)(Cl)Cl)nc(N/N=C/c3ccncc3)c2c1	0	0	0	-	0.4	0	0	0	0	0
CN1C(=O)c2cc(NC(=O)C3CCCCC3)ccc2OC[C@H]2O[C@@H](CC(=O)NC3CCCC3)CC[C@H]21	0	-	0	-	-	-	-	-	-	-
CSc1ccccc1C(=O)Nc1ccc(C)c(C)c1	0	0	0	-	1.4	0	0	0	0	0
COc1ccc(C2c3ccccc3NC3C2C(=O)N(Cc2ccc(OC)cc2OC)[C@H]3Cc2ccccc2)cc1 (some centres undefined)	0	-	0	-	-	-	-	-	-	-
COc1ccc(CCNC(=O)Cn2nc(-c3ccccc3)ccc2=O)cc1	0	-	0	-	-	-	-	-	-	-
NC(=O)C1c2ccccc2Oc2ccccc21	0	-	0	-	4.9	0	0	0	0	0
CCOC(=O)C1=C(C)N=c2s/c(=C\c3ccc(OCC(=O)O)cc3)c(=O)n2C1c1ccccc1 (centres undefined)	0	-	0	-	0	0	-	-	-	-
CC(C)CN1C(=O)N2Cc3ccccc3C2CS1(=O)=O (centres undefined)	0	-	0	-	-	-	-	-	-	-
Cc1ccc(NC(=O)NNC(=O)CCn2nc(C)c([N+](=O)[O-])c2C)cc1C	0	-	0	-	-	-	-	-	-	-
COc1ccc2cc3cc(C(=O)N4CCN(Cc5ccc6c(c5)OCO6)CC4)oc3nc2c1	0	-	0	0	0.6	0	0	0	0	0
CC(=O)NC(c1ccco1)c1cc(Cl)c2cccnc2c1O (centres undefined)	0	-	0	0	-	-	-	-	-	-
O=C1c2cccc3c([N+](=O)[O-])ccc(c23)C(=O)N1O	0	-	0	-	4.1	0	0	0	262	0
Cc1ccccc1CSc1nc2c(c(=O)[nH]1)CCC2	0	0	0	-	5.9	0	0	0	0	0
CCCCc1nnc2c(N(C)S(=O)(=O)c3ccc(C)cc3)nc3ccccc3n12	0	0	0	0	0.8	0	0	0	0	0
CC(=O)N(c1ccc(Cl)cc1)c1cn(C(C)=O)c2ccccc12	0	0	0	0	0	0	-	-	-	-
Cc1ccc(Cn2ncc(Cl)c(Cl)c2=O)cc1	0	0	0	-	0	0	-	-	-	-
Cc1cccc(-c2nnc(SCC(=O)Nc3cccc4ccccc34)n2Cc2ccco2)c1	0	-	0	-	-	-	-	-	-	-
Cc1ccc(CNC(=O)c2cc(-c3ccccc3C)nn2CC2CC(c3cccnc3)=NO2)cc1 (centres undefined)	0	-	0	0	0	0	-	-	-	-
C[C@H]1C2CC(OC(=O)NCc3ccccc3)C(C2)[C@H]2CCCCN21 (some centres undefined)	0	-	0	-	-	-	-	-	-	-
CCOC(=O)[C@]12CCCC=C1N(CCCOC)C(=O)[C@@H]2CC(=O)N1CCN(C(=O)c2ccco2)CC1	0	-	0	-	-	-	-	-	-	-
NC1=NC[C@@H](Cc2ccc(O)cc2)N1CCCCC1CCCCC1	0	0	0	0	1.0	0	0	0	0	0
Nc1ncnc2c1nc(N1CCCCC1)n2[C@@H]1O[C@H](CO)[C@@H](O)[C@H]1O	0	-	0	0	2.3	0	0	0	0	0
SMILES	NPR1 activator	HSV augment	GC-B act	TAG inh	Efflux pump mplx	A1 inh	Cmpd fluor yeast	Mdr1 pump inh	Cdr2 pump inh	CaCdr1 efflux inh
O=C(N1CCOCC1)N1CCN(S(=O)(=O)c2cccc([N+](=O)[O-])c2)CC1	0	-	0	-	1.8	0	0	0	0	0
CCOc1ccccc1NC(=S)NC1CC2CCC1C2 (centres undefined)	-	-	-	-	1.1	0	0	0	0	0
COc1ccc(-c2ccc3c(c2)S(=O)(=O)c2cccc(C(=O)NC4CCCCC4)c2C3=O)cc1OC	-	-	-	-	1.1	0	0	0	0	0
C=CCN1C(=O)[C@@H](CC(=O)N2CCN(C(=O)C3CC3)CC2)[C@]2(C(=O)OC)CCCCC=C12	0	-	0	-	-	-	-	-	-	-
CCN1/C(=C2/SC(=S)N(NC(C)=O)C2=O)Sc2ccccc21	0	-	0	-	0.8	0	0	0	0	0
O=C(Nc1ccc(Nc2ccccc2)cc1)C(Cl)Cl	0	0	0	0	20	0	0	0	0	0
CCOC(=O)c1cnn(-c2ccccc2)c1N	0	0	0	-	0	0	-	-	-	-
Cc1ccc(CNC(=O)c2cc(-c3ccccc3)nn2CC2CC(c3cccnc3)=NO2)cc1 (centres undefined)	0	0	0	-	0.8	0	0	0	0	0
CCCCCc1ccc(-c2n[nH]c(=O)c3ccccc23)cc1	0	-	0	-	-	-	-	-	-	-
NC(=O)c1cc(-c2ccccc2)nc2ccc(Br)cc12	0	0	0	0	0	0	0	0	0	0
COc1ccc(S[C@]2(C(=O)NCCc3ccccc3)CC(=O)N[C@@H]2c2ccc(OC)cc2)cc1	0	-	0	-	-	-	-	-	-	-
CCOc1ccccc1NC(=O)CCC(=O)O	0	0	0	-	0	0	-	-	-	-
CCC(Sc1nncn1C)C(=O)Nc1ccccc1OC (centres undefined)	0	0	0	-	0.5	0	0	0	0	0
COC(=O)[C@]12C[C@H](CC(=O)N3CCN(C(=O)c4ccco4)CC3)C(=O)N(Cc3ccc4c(c3)OCO4)C1=C[C@H](C(C)C)O[C@@H]2C1CC1	0	-	0	-	-	-	-	-	-	-
Nn1c(SCc2c(Cl)cccc2Cl)nnc1-c1n[nH]c2c1CCC2	0	-	0	-	-	-	-	-	-	-
CCc1ccc(-n2c(=O)c3ccccc3n(CC(=O)NCc3ccco3)c2=O)cc1	0	0	0	0	0.8	0	0	0	0	0
CCC(Cc1ccccc1)NC(=O)c1ccc2nc(N3CCOCC3)sc2c1 (centres undefined)	0	-	0	0	2.1	0	0	0	0	0
CC(C)N1CCc2c(sc(NC(=O)c3ccc([N+](=O)[O-])o3)c2C(N)=O)C1	0	-	0	0	0	0	-	-	-	-
CCCCCCCCN1CN2Cc3cc(OC)ccc3C2CS1(=O)=O (centres undefined)	0	-	0	-	-	-	-	-	-	-

Source: PubChem (several laboratories)
